Assay outcomes as filed in PubChem BioAssay.
Shh pathway inh: blocks Sonic Hedgehog signaling; 22,000 tested, 2.1% active; inhibition, % (test concentration not listed); AID 2313; Shh-LIGHT2 Gli-luciferase reporter, 30 h;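 active means mean inhibition across valid replicates above about 65%, limit read from the data; inconclusive means mean under the limit, yet half or more replicates past it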;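 further: pathway switched on by Shh-conditioned medium diluted 1 in 25 in low serum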
MITF inhib: inhibitors of MITF. TRPM1 promoter luciferase, luminescence, 24 h. inhibition, % (no concentration beside the values). 37,000 tested, 0.28% active. AID 2240; in the data active means inhibition above about 85%; inconclusive means no clear call, values can overlap the other calls; inactive means below about 68%;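 further: human melanocyte line stably carrying TRPM1 promoter luciferase reporter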
NOMO-1 viab: STK33 inhibitor candidate reducing NOMO-1 cell viability. NOMO-1 AML viability, CellTiter-Glo luminescence, 72 h. 37,000 tested, 7.5% active. inhibition, % (no concentration beside the values). AID 2330; in the data active means inhibition above about 80%; inconclusive means no clear call, values can overlap the other calls
Active calls of the source: *; ? = inconclusive; . = no result given. A selection: hits, their analogues and other compounds. The true share with any hit is near 8.1%.

SMILES	Shh pathway inh	MITF inhib	NOMO-1 viab
C[C@H]1CN([C@@H](C)CO)C(=O)Cc2cc(NC(=O)CCC(F)(F)F)ccc2O[C@H]1CN(C)S(=O)(=O)c1ccc(Cl)cc1	-48.7	14.4	108.9*
C=C1C(=O)O[C@@H]2C=C(C)[C@@H]3CC[C@@](C)(O)[C@@H]3C[C@H]12	9.9	-0.7	37.9
CCOC(=O)C1CCN(C(=O)Nc2ccc3snnc3c2)CC1	.	-4.2	105.8*
CSc1cccc(NC(=O)CN(c2ccc(F)c(Cl)c2)S(C)(=O)=O)c1	.	15.7	-7.8
C[C@@H]1CN([C@@H](C)CO)C(=O)Cc2cc(N(C)C)ccc2O[C@@H]1CN(C)S(=O)(=O)c1ccccc1	-3.6	6.8	24.9
C[C@@H]1CN([C@@H](C)CO)C(=O)c2cccc(N(C)C)c2O[C@H]1CN(C)Cc1ccc(Cl)c(Cl)c1	3.1	9.1	97.3*
Cc1c(C(=O)Nc2sc3c(c2C(=O)NCc2ccco2)CCCC3)oc2ccccc12	.	2.9	105.9*
C[C@@H]1CN([C@@H](C)CO)C(=O)Cc2cc(NC(=O)CCC(F)(F)F)ccc2O[C@@H]1CN(C)Cc1ccc(C(=O)Nc2ccccc2N)cc1	.	5.0	91.1*
C[C@H](CO)N1C[C@H](C)[C@H](CN(C)S(=O)(=O)c2ccc(F)cc2)Oc2ccc(NC(=O)Nc3ccc(F)cc3)cc2CC1=O	-104.0	33.2	125.8*
COc1ccc(NC(=O)N(C)C[C@H]2OCCCC[C@@H](C)Oc3ccc(NS(=O)(=O)c4ccc(Cl)cc4)cc3C(=O)N([C@H](C)CO)C[C@@H]2C)cc1	5.9	-11.4	42.7
COc1ccc(OC)c(NC(=O)CSc2nc(C)cc(C)n2)c1	.	6.2	19.1
C[C@@H]1CCCCO[C@@H](CN(C)Cc2ccccc2)[C@@H](C)CN([C@H](C)CO)C(=O)c2cc(NC(=O)Nc3ccc(C(F)(F)F)cc3)ccc2O1	-4.7	-1.2	114.9*
COc1cc(NC(=O)C(C)Oc2ccc(Cl)cc2C)c(C(=O)O)cc1OC (centres undefined)	.	-11.5	9.4
COc1cc(O[C@@H]2O[C@H](CO)[C@@H](O)[C@H](O)[C@H]2O)cc2occ(-c3ccc(O)cc3)c(=O)c12	-20.5	-28.2	11.5
C[C@@H]1CN([C@H](C)CO)C(=O)c2cc(NS(=O)(=O)c3ccccc3)ccc2O[C@@H]1CN(C)Cc1ccc(C(=O)Nc2ccccc2N)cc1	.	20.2	108.5*
C[C@@H]1CN([C@@H](C)CO)C(=O)Cc2cc(NS(=O)(=O)c3cccs3)ccc2O[C@@H]1CN(C)Cc1ccc(C(=O)Nc2ccccc2N)cc1	.	16.6	89.6*
Cc1ccc(S(=O)(=O)N(C)C[C@H]2Oc3ccc(NC(=O)NC4CCCCC4)cc3C(=O)N([C@H](C)CO)C[C@@H]2C)cc1	17.1	9.4	21.6
Cc1noc(C)c1NC(=O)Nc1cccc2c1O[C@H](CN(C)S(=O)(=O)c1cccs1)[C@@H](C)CN([C@@H](C)CO)C2=O	-6.5	1.0	12.3
C[C@H](CO)N1C[C@H](C)[C@H](CN(C)Cc2ccc(-c3ccccc3)cc2)Oc2ccc(NC(=O)Nc3ccccc3)cc2CC1=O	6.2	16.7	113.0*
OC(Cc1cccnc1)(c1ccccc1)c1ccccc1	70.6*	26.9	8.9
COc1ccc(NC(=O)N(C)C[C@@H]2Oc3ccc(NC(=O)CCC(F)(F)F)cc3C(=O)N([C@H](C)CO)C[C@@H]2C)cc1	.	1.8	-4.5
COc1ccc(S(=O)(=O)N(C)C[C@H]2Oc3c(NC(=O)c4nc5ccccc5s4)cccc3C(=O)N([C@@H](C)CO)C[C@H]2C)cc1	-16.8	1.1	61.4
C[C@@H]1CN([C@H](C)CO)C(=O)c2cc(NC(=O)Nc3ccc(F)cc3)ccc2O[C@H]1CN(C)Cc1ccc2c(c1)OCO2	.	-9.5	-6.3
C[C@@H]1CN([C@H](C)CO)C(=O)c2cccc(NC(=O)CCCCCC(=O)Nc3ccccc3N)c2O[C@@H]1CN(C)S(=O)(=O)c1ccccc1	.	-1.7	47.0
CCOC(=O)c1c(CN(CC)CC)oc2ccc(OC)cc12	28.4	-2.3	8.1
SMILES	Shh pathway inh	MITF inhib	NOMO-1 viab
C[C@@H]1CN([C@H](C)CO)C(=O)Cc2cc(NC(=O)Nc3ccc(F)cc3)ccc2O[C@H]1CN(C)S(=O)(=O)c1ccccc1	.	-9.0	7.7
Cc1ccnc(NC(c2ccccn2)c2ccc3ccc(C)nc3c2O)c1 (centres undefined)	.	75.0	116.2*
COc1ccc(C(=O)CC2(O)C(=O)N(Cc3ccccc3)c3ccc(Br)cc32)cc1[N+](=O)[O-] (centres undefined)	.	37.1	110.6*
Cc1cccc(OCC(=O)Nc2ccc(Cl)c(-c3nc4ccccc4s3)c2)c1	.	-13.7	29.8
C[C@@H]1CN([C@H](C)CO)C(=O)Cc2cc(NC(=O)Cc3cn(C)c4ccccc34)ccc2O[C@@H]1CN(C)Cc1ccc(C(=O)Nc2ccccc2N)cc1	.	9.6	76.5
O=C(CC1c2ccccc2Oc2ccccc21)Nc1ccccc1C(=O)N1CCCCC1	.	1.3	-2.8
Cc1ccc(-n2ncc(C(=O)NCc3ccccn3)c2NC(=O)c2ccco2)cc1C	.	-11.9	-8.3
C[C@H](CO)N1C[C@H](C)[C@H](CN(C)S(=O)(=O)c2ccc(Cl)cc2)Oc2c(NS(=O)(=O)c3cccs3)cccc2C1=O	77.0*	11.6	6.7
C[C@@H]1CN([C@H](C)CO)C(=O)Cc2cc(NC(=O)Nc3ccc(C(F)(F)F)cc3)ccc2O[C@H]1CN(C)S(=O)(=O)c1cccs1	.	4.3	12.4
c1cncc(-c2nc3ccc4ccccc4c3c3c2CCCC3)c1	31.5	4.1	72.1
C[C@H]1CN([C@@H](C)CO)C(=O)c2cccc(NS(=O)(=O)c3ccc(Cl)cc3)c2O[C@H]1CN(C)C(=O)NC1CCCCC1	16.9	18.3	29.0
Cc1ccccc1-c1nc(SCC(=O)c2cccc([N+](=O)[O-])c2)n[nH]1	.	-7.6	12.9
CCOC(=O)c1c(NC(=S)N(C)Cc2c(C)nn(C)c2C)sc2c1CCCCCC2	.	16.4	37.8
C[C@]12CC[C@@H]3c4ccc(O)cc4CC[C@H]3[C@@H]1C[C@@H](O)[C@@H]2O	47.3	-4.3	-3.7
Cc1nc(CSc2nc3sc(C)c(C)c3c(=O)n2-c2ccccc2)cs1	.	-2.6	5.2
CC(C)C(NS(=O)(=O)c1c(Cl)cccc1Cl)C(=O)O (centres undefined)	.	-10.8	-7.3
C[C@@H]1CN([C@H](C)CO)C(=O)Cc2cc(NS(=O)(=O)c3ccccc3)ccc2O[C@@H]1CN(C)S(C)(=O)=O	13.9	-15.9	6.0
C[C@@H]1CN([C@H](C)CO)C(=O)c2cccc(NC(=O)NC3CCCCC3)c2O[C@@H]1CN(C)Cc1ccc(C(F)(F)F)cc1	-21.5	-5.2	29.1
Cc1ccc(C(=O)N(Cc2nc(-c3ccc(Cl)cc3)no2)C(C)C)cc1[N+](=O)[O-]	.	18.0	11.5
Cc1ccc(NC(=O)c2ccc(OCC(=O)Nc3ccc(Oc4ccccc4)cc3)cc2)c(C)c1	.	-7.0	13.5
CC1(C)NC(=O)N(CC(=O)Nc2ccc(Br)cc2)C1=O	.	-7.7	-6.4
C[C@@H]1CN([C@@H](C)CO)C(=O)c2cc(NC(=O)c3ccncc3)ccc2O[C@H]1CN(C)Cc1ccc(Cl)c(Cl)c1	.	-11.1	44.6
C[C@@H]1CN([C@H](C)CO)C(=O)Cc2cc(NC(=O)Cn3cnnn3)ccc2O[C@H]1CN(C)C(=O)NC1CCCCC1	-24.7	7.0	5.2
C[C@@H]1CN([C@H](C)CO)C(=O)c2cccc(NC(=O)Nc3ccc4c(c3)OCO4)c2O[C@@H]1CN(C)Cc1ccc(C(=O)Nc2ccccc2N)cc1	.	-3.3	139.9*
C[C@@H]1CN([C@@H](C)CO)C(=O)Cc2cc(NC(=O)Cc3cn(C)c4ccccc34)ccc2O[C@@H]1CN(C)Cc1ccc(Oc2ccccc2)cc1	-3.4	16.0	114.9*
CNC[C@H]1Oc2c(NC(=O)Nc3ccc(C(F)(F)F)cc3)cccc2C(=O)N([C@@H](C)CO)C[C@H]1C	-56.7	-4.3	18.2
